# Data from PubChem BioAssay AID1626 (SRMLSC, 2009).
# Hit rate of the full screen: of about 220,000 compounds, about 2,000 (0.91%) were called active. Roughly 2% stayed inconclusive and do not appear here. Not all results are given here. Measured potencies and affinities stand elsewhere. Unmarked numbers belong to inactive results. Rule as the data show it: inconclusive = inhibition above about 80% without an active follow-up result; inactive = below that; test concentration not stated here.
# Assay: M. tuberculosis H37Rv growth inhibitors, H37Rv strain (AID 1626);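 also: bacteria incubated seven days before Alamar blue readout; 0% = bacteria only wells and 100% = bacteria with antibiotic wells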
# Conditions: stronger effect = higher value, concentration not given here
row,Compound,inhibition [%]
1,Cc1noc(C)c1S(=O)(=O)N1CCCCC1,-4.38
2,CCC(C)(C)C(=O)Nc1ccc(OC)cc1[N+](=O)[O-],-0.65
3,CCc1nnc(NC(=O)c2cc3c(s2)CCCCC3)s1,-9.6
4,Cc1csc(NC(=O)c2cc3c(s2)CCCCC3)n1,16.1
5,Cc1cc(Cl)ccc1NC(=O)C1CCCN1C(=O)c1cccs1 (stereo unspecified),0.31
6,CCN(CC)CCn1c(SCC(=O)NCc2ccccc2)nc2c(sc3ccccc32)c1=O,3.01
7,COc1ccc(Nc2c3c(nc4ccccc24)CCCC3)cc1OC,8.23
8,O=C(CSc1nnc(NC(=O)c2ccccc2C(=O)O)s1)Nc1ccccc1Cl,-9.06
9,CCOc1cc(/C=C/c2cc(C(F)(F)F)[nH]c(=O)n2)ccc1O,2.01
10,COc1cc(C(=O)N/N=c2/sc3ccccc3n2C)cc(OC)c1OC,-5.9
11,COc1ccccc1NC(=O)c1cc2ccccc2nc1C,2.95
12,CCCc1cc(=O)oc2cc(OCC(=O)NCc3cccs3)ccc12,7.98
13,O=C(COc1ccc2c(-c3ccccc3)cc(=O)oc2c1)NCc1cccs1,1.19
14,COc1ccc(Cn2ccnc2CO)cc1[N+](=O)[O-],-1.53
15,O=C(NC(=S)Nc1ccccc1)c1cc(-c2ccccc2)nc2ccccc12,-4.77
16,O=C(O)c1cc(-c2ccccc2)nc2ccccc12,-5.49
17,COc1cccc(-c2cc(C(=O)Nn3cnnc3)c3ccccc3n2)c1,2.95
18,COc1ccc(-c2cc(C(=O)Nc3nc4c(C)cccc4s3)c3ccccc3n2)cc1OC,12.1
19,O=C(Nc1nc2ccccc2s1)c1cc(-c2ccco2)nc2ccccc12,13.9
20,COc1ccc(-c2cc(C(=O)Nc3ccc(O)cc3)c3ccccc3n2)cc1OC,14.5
21,O=C(C[n+]1ccccc1)Nc1c(Cl)cc(Cl)cc1Cl,-1.93
22,Cn1cnnc1SCC(=O)Nc1nc(-c2ccccc2)cs1,-4.7
23,COc1ccc(NC(=O)CSc2nc3c([nH]c4ccccc43)c(=O)n2C)cc1,7.61
24,Cc1ccc(OCC(=O)c2cc(C)n(CC(F)(F)F)c2C)c([N+](=O)[O-])n1,-2.91
25,N/C(CS(=O)(=O)c1ccccn1)=N\OC(=O)c1ccc(Cl)cc1,-1.94
26,Cn1ncc(N)c1C(=O)Nc1cccc(C(F)(F)F)c1,4.36

row,Compound,inhibition [%]
1,O=C(c1cccc(Cl)c1)N1CCC(=O)N(C(COCc2ccccc2)Cc2ccccc2)CC1 (stereo unspecified),-0.16
2,CCOC(=O)c1sc2nc3c(SCC(=O)O)cc(C(=O)c4cc(F)ccc4O)cn3c(=O)c2c1C,-5.14
3,CC(=O)Nc1ccc(Oc2nc(-c3ccccn3)nc3ccccc23)cc1,-12.6
4,Cc1cc(Oc2ccc(Cl)cc2)nc(-c2ccccc2O)n1,20.4
5,CC(=O)Nc1cccc(Oc2nc(-c3ccccn3)nc3ccccc23)c1,3.26
6,COc1ccc(Oc2nc(-c3ccncc3)nc3ccccc23)cc1,3.37
7,FC(F)(F)c1cc(Oc2ccc(Cl)cc2)nc(-c2ccccn2)n1,11.7
8,Cc1ccc(Oc2nc(C(F)(F)F)nc3ccccc23)cc1,9.79
9,CSc1nc(Oc2ccc(F)cc2)c2ccccc2n1,8.64
10,C/C(=N\Nc1nc(-c2ccccn2)nc2ccccc12)c1ccc(F)cc1,67.4
11,COc1cc(C(=O)c2nccc3cc(OC)c(OC)cc23)c([N+](=O)[O-])cc1OC,1.27
12,COc1ccc(Nc2nnc(SCC(=O)/C=C3/N(C)c4ccccc4C3(C)C)s2)cc1,10.8
13,CCSc1nnc(-c2ccc(C)cc2)c2ccccc12,18.7
14,Cc1onc(-c2ccccc2)c1C(=O)N/N=C/c1cc(Br)c(Br)o1,-1.13
15,COc1ccc2nc(SCC(=O)NCCc3ccccc3)[nH]c2c1,0.98
16,O=c1[nH]c(SCc2nc3ccccc3n2Cc2ccccc2)nc2ccccc12,5.31
17,Fc1ccc(CSc2nncn2NCc2ccccc2)cc1,-8.84
18,O=C(Nc1cccc(NC(=O)c2cccs2)c1)c1ccc2c(c1)OCCO2,4
19,O=C(NNC1=NCCC1)c1cccc(S(=O)(=O)N2CCCC2)c1,-1.54
20,Cc1cccc(N=Cc2c(O)cc(C)oc2=O)c1,2.51
21,Brc1ccc2ncc(Br)cc2c1,9.05
22,Nc1ccc(Br)cc1C(=O)O,-3.82
23,Cc1cc(C)cc(Oc2ccc(N)cc2)c1,-4.94
24,Nc1ccc(Oc2cccc(Oc3ccc(N)cc3)c2)cc1,0.76
25,CCOC(=O)N1CCN(S(=O)(=O)c2ccc3c(c2)CCN3C(=O)CC)CC1,-14.9
26,CCc1ccccc1NC(=O)c1ccc(Cn2cc([N+](=O)[O-])cn2)cc1,2.06

row,Compound,inhibition [%]
1,CC(C)Cc1nnc(NS(=O)(=O)Cc2ccccc2)s1,3.7
2,COc1ccc(CN(C)C(=O)CCl)cc1,17.4
3,CN(Cc1ccc(Cl)cc1)C(=O)CCl,63
4,CCOC(=O)c1ccc(-n2c(CN3CCOCC3)nc3ccc([N+](=O)[O-])cc3c2=O)cc1,69.4
5,CCOC(=O)c1ccc(-n2c(CN3CCN(CC)CC3)nc3ccc([N+](=O)[O-])cc3c2=O)cc1,64.1
6,CC(C)Sc1nnc([C@@H](N)Cc2ccccc2)o1,-1.26
7,Cc1ccc(-c2nn(-c3cccc(F)c3)cc2CNCCc2ccncc2)o1,8.28
8,Cc1ccc(-c2nn(-c3cccc(F)c3)cc2CNCc2cccnc2)o1,12.8
9,C=CCNC(=O)c1onc(CSc2cc(C)cc(C)c2)c1C(=O)NCC=C,4.46
10,O=c1c2cn[nH]c2[nH]c(=S)n1-c1cccc2ccccc12,8.18
11,COc1ccccc1OCC#CCN1CCCCCC1,4.4
12,Cc1ccc(NC2=NCC(Cc3ccc(Br)cc3)S2)cc1 (stereo unspecified),44.8
13,COc1ccc(NC2=NCC(C)S2)cc1 (stereo unspecified),5.03
14,CC1=C(C#N)C(NC(=O)C(C)(C)C)(C(F)(F)F)C(=O)N1 (stereo unspecified),-1.62
15,CCOC(=O)CN(Cc1sccc1C)C(=O)Nc1ccc(OCC)cc1,3.69
16,CSc1ccc(/C=C(/Sc2nnc(-c3ccccc3)o2)C(=O)O)cc1,-6.84
17,CCOC(=O)c1cccc(NC(=O)/C=C/c2ccc([N+](=O)[O-])cc2)c1,22.2
18,CCCCCC/C(=N/O)c1ccccn1,-3.95
19,CCCCCC(=O)N/N=C(\C)c1ccccn1,1.4
20,COc1ccc(Cl)cc1-c1n[nH]c(=S)n1C1CCCCC1,0.84
21,Cc1ccccc1-c1ncc(CN2CCC(CO)(CCCc3ccccc3)CC2)cn1,69.6
22,CC(=O)c1cccc(CN2CCC(CO)(CCCc3ccccc3)CC2)c1,3.9
23,N#C/C(=C(/O)c1cccs1)c1nnc2n1CCCCC2,-5.04
24,Cc1ccc(S(=O)(=O)N2CCCC(C(=O)N(Cc3cccs3)C3CC3)C2)cc1 (stereo unspecified),-4.95
25,CSCCC(NC(=O)c1ccc(C(C)(C)C)cc1)C(=O)O (stereo unspecified),0.53
26,O=C(COc1ccc(OCc2ccccc2)cc1)NN=C1CCCC1,7.98

row,Compound,inhibition [%]
1,Nc1ccc(O)c2c1C(=O)c1ccccc1C2=O,0.25
2,COc1ccc(OC)c2c1C(=O)c1ccccc1C2=O,6.76
3,Clc1ccc(Nc2ncn[nH]2)cc1,77.2
4,Clc1cc(Cl)cc(Nc2ncn[nH]2)c1,5.96
5,CCCOc1ccc2c(C)c(CC(=O)OC)c(=O)oc2c1,-2.3
6,Cc1ccc(SCC(=O)NC(=O)NC(C)C)c(C)c1,11.6
7,O=C(Nc1nnc(C2CC2)s1)c1cc(-c2ccccc2)nn1-c1ccccc1,43.6
8,COc1ccc(NC(=S)N(Cc2ccc(Cl)cc2)Cc2ccc(C(=O)O)cc2)cc1Cl,61
9,O=C(Oc1ccc2ccccc2c1)c1ccco1,53.4
10,CC1=CC(C)(C)Nc2ccc(OC(=O)c3cccnc3)cc21,-2
11,CC1CC(C)(C)NC(C)c2ccccc21 (stereo unspecified),-2.84
12,CC1=CC(C)(C)Nc2ccc(OC(=O)CN3C(=O)c4ccccc4C3=O)cc21,-11.5
13,COC(=O)c1ccc(OC(=O)c2ccco2)cc1,-4.94
14,CC1CC(C)(C)NCc2ccccc21 (stereo unspecified),-9.91
15,NS(=O)(=O)c1ccc(NC(=O)c2c(Cl)cccc2Cl)cc1,2.71
16,O=C1CC(c2cccc(F)c2)c2c(c3ccccc3[nH]c2=O)O1 (stereo unspecified),1.98
17,Cc1ccccc1-n1c(C)nc2ccccc2c1=O,2.88
18,O=c1c2ccccc2nc(-c2ccccc2)n1-c1ccccc1,2.18
19,Cc1ccc(NC(C)c2cc(Cl)ccc2O)cc1 (stereo unspecified),-1.72
20,CC(Nc1ccc(Cl)cc1)c1cc(Cl)ccc1O (stereo unspecified),-8.64
21,CSc1nc(N(C)NC(=O)c2ccc(F)cc2)c2ccccc2n1,-5.17
22,CSc1nc(N(C)NC(=O)c2ccccc2)c2ccccc2n1,-4.21
23,O=C(NCc1ccccc1)[C@]1(C(F)(F)F)C[C@H](CCc2ccccc2)CCCO1,-10.1
